Compound activity: PubChem BioAssay, National Center for Advancing Translational Sciences (NCATS)
Pf growth 48h: P. falciparum growth inhibition at 48 hours (one generation); AID 504832; hit rate 5.9% among 310,000; P. falciparum luciferase growth in erythrocytes, 48 h; Potency, µM (doses to about 28.7 µM), for the others: at the top dose activity change, negative = inhibition, usual class: inhibitors; also: potency is read from the fitted curve at half-maximal effect; % is scaled to controls: 0 for no effect and ±100 for the full control effect
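Parasite viability was followed by luminescence of a genomically integrated firefly luciferase. Cultures held 0.1% parasitemia at 2% hematocrit (final), incubated under 5% CO2 at 37 C.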
HCV inh: inhibitors of hepatitis C virus infection; Huh7.5.1 HCVcc-Cre infection, luciferase reporter, 44 h; Potency, µM (doses to about 41.8 µM), inactives show at the top dose activity change, negative = inhibition, usual class: inhibitors; hit rate 3.4% among 340,000; AID 651820; also: potency is read from the fitted curve at half-maximal effect; % is scaled to controls: 0 for no effect and ±100 for the full control effect
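Antiviral activity was scored by luciferase reporter output from cells infected with HCVcc-Cre (~0.5 moi) in presence of compound, 44 h infection period, cells seeded 1,000/well 4 h prior.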
Shiga inhibitor: Shiga toxin inhibition; Vero cells, Shiga toxin protein synthesis inhibition reporter; inhibition, % at 38.7 µM; hit rate 9.2% among 290,000; AID 2315; in the data active = inhibition mostly above about 28%, no sharp cut-off; inactive = mostly below about 43%; also: 0% is about no effect
AMA1-RON2 inh: disrupts binding of P. falciparum AMA1 to RON2; AlphaScreen AMA1-biotinylated RON2 peptide binding; Potency, µM (top dose mostly 58.2 µM), without a hit: top-dose activity change, negative = inhibition, usual class: inhibitors; hit rate 0.2% among 360,000;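 also: potency is read from the fitted curve at half-maximal effect; 0% = vehicle wells and -100% = peptide control; nearly all actives have a fitted effect of over 45% in size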
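AMA1 (3D7) with his tag at 25 nM final met compounds first, then biotinylated RON2 peptide at 25 nM; detection used donor plus acceptor beads, 10 µg/mL apiece, read by AlphaScreen after 30 min at room temperature.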
Pf growth 96h: P. falciparum growth inhibition at 96 hour, primary screen for plastid delayed-death inhibitors; P. falciparum luciferase reporter growth, 96 h; hit rate 6.9% among 320,000; Potency, µM (titrated, usually from 28.7 µM), for the others: at the highest dose activity change, negative = inhibition, hits mostly inhibitors; AID 504834; also: potency is read from the fitted curve at half-maximal effect; % is scaled to controls: 0 for no effect and ±100 for the full control effect
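Two-generation exposure (96 h) targets delayed-death phenotype. Reporter parasites carrying integrated firefly luciferase, in red cells at 2% hematocrit and 0.05% parasitemia final, kept at 37 C, 5% CO2; luminescence loss indicates inhibition.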
CHX counter: counter-screen hit for Shiga toxin inhibitors, cycloheximide; cell reporter, cycloheximide protein synthesis inhibition counterscreen; max response, %; hit rate 12% among 300,000; AID 2314; in the data active = max response mostly above about 13%, no sharp cut-off; inactive = mostly below about 14%; also: read at 38.3 µM for the half of the compounds with a filed dose; 0% is about no effect
* hit, by the source's call; [ ] = another dose, or the depositor's remark. Hits are enriched below; roughly 21% of the tested compounds scored in any of these assays. Unless noted, calls follow the shape of the dose curve; as a rule, active = well fitted curve in the direction sought with a large enough effect; inconclusive = small, poorly fitted or top-dose-only effect, or another doubt; inactive = no such curve, though single readings can be large; an effect the other way counts as inactive or inconclusive.

Screening CC1CCCCN1C(=O)c1ccc(Br)o1 (configuration not stated) returned Pf growth 48h 0.1%, HCV inh 12.0%, Shiga inhibitor -5.1, AMA1-RON2 inh -6.8%, Pf growth 96h inconclusive and CHX counter 1.4.
For CCN1CCCC1CN(Cc1cc2cc(C)cc(C)c2[nH]c1=O)C(=O)Nc1ccccc1OC (configuration not stated) the results were Pf growth 48h 9.28µM*, HCV inh -15.3%, Shiga inhibitor -0.9, AMA1-RON2 inh -7.0%, Pf growth 96h 34.5% and CHX counter -0.5.
Screening CN(C)S(=O)(=O)N1CCC(Oc2ccc(C(=O)NCc3cnn(C)c3)cc2)CC1 returned Pf growth 48h -8.9%, HCV inh inconclusive, Shiga inhibitor -5.0, AMA1-RON2 inh -7.5%, Pf growth 96h inconclusive and CHX counter 6.7.
For CN(C)c1ccc(NC(=S)c2ccc3ccccc3n2)cc1 the results were Pf growth 48h 103.8%, HCV inh 3.4%, Shiga inhibitor 112.9*, AMA1-RON2 inh inconclusive, Pf growth 96h 147.0% and CHX counter 31.5*.
For COc1ccc(C(=O)Nc2nc3ccc(OC)cc3s2)cc1 the results were Pf growth 48h 30.2%, HCV inh inconclusive, Shiga inhibitor 68.3*, AMA1-RON2 inh -1.4%, Pf growth 96h -8.5% and CHX counter 39.4*.
COc1ccc(C(=O)N/N=C/c2ccc(N3CCOCC3)o2)cc1OC was read as Pf growth 48h 3.5%, HCV inh 11.2%, Shiga inhibitor -6.9, AMA1-RON2 inh 42.0%, Pf growth 96h -1.1% and CHX counter 6.9.
For CCC(C)/C=C(C)/C=C/C1=CC2=C(Cl)C(=O)C(C)(OC(C)=O)C(=O)C2=CO1 (configuration not stated) the results were Pf growth 48h inconclusive, HCV inh -1.8%, Shiga inhibitor 23.8, AMA1-RON2 inh inconclusive, Pf growth 96h 9.28µM* and CHX counter 10.5*.
`COc1ccc(C)cc1S(=O)(=O)N1CCN(C(=O)c2ncoc2-c2cccc(C)c2)CC1` gave Pf growth 48h 0.7%, HCV inh 8.1%, Shiga inhibitor 4.8, AMA1-RON2 inh -5.9%, Pf growth 96h 0.928µM* and CHX counter -5.7.
Screening CC(C)c1onc(C(=O)Nc2cccc(Cl)c2)c1[N+](=O)[O-] returned Pf growth 48h inconclusive, HCV inh -4.0%, Shiga inhibitor 34.9, AMA1-RON2 inh 11.4%, Pf growth 96h -0.7% and CHX counter 25.3*.
For Nc1nc(-c2ccccc2)ns1 the results were HCV inh 16.0% and AMA1-RON2 inh 26.1%.
For CCOC(=O)C1(CC2CC2)CCN(Cc2cc(Cl)c(O)c(OC)c2)CC1 the results were Pf growth 48h inconclusive, HCV inh -15.2%, Shiga inhibitor 3.5, AMA1-RON2 inh 0.8%, Pf growth 96h 0.37µM* and CHX counter 2.7.
COc1cc(C2Nc3ccc4ncccc4c3C3=C2C(=O)CCC3)ccc1O (configuration not stated) was read as Pf growth 48h inconclusive, HCV inh inconclusive, Shiga inhibitor 20.1, AMA1-RON2 inh -15.7%, Pf growth 96h inconclusive and CHX counter 20.6*.
`Cc1cc(Sc2nnc(/N=C/N(C)C)s2)c2ccccc2n1` gave Pf growth 48h inconclusive, HCV inh inconclusive, Shiga inhibitor -14.7, AMA1-RON2 inh 1.2%, Pf growth 96h inconclusive and CHX counter -1.1.
`CC1CCc2sc(-c3n[nH]c(=S)o3)cc2C1` (configuration not stated) gave Pf growth 48h 224.9%, HCV inh 15.7%, Shiga inhibitor 41.0*, AMA1-RON2 inh 75.8%, Pf growth 96h 171.1% and CHX counter 18.8*.
Screening COc1ccc(/C=N/Nc2cc(C)nc(-n3nc(C)cc3C)n2)c(OC)c1 returned Pf growth 48h 1.47µM*, HCV inh inconclusive, Shiga inhibitor 1.3, AMA1-RON2 inh 32.6%, Pf growth 96h 0.329µM* and CHX counter -1.2.
`COCCn1c(C)cc(C(=O)CSc2nc3ccccc3o2)c1C` gave Pf growth 48h 111.4%, HCV inh inconclusive, Shiga inhibitor 120.2*, AMA1-RON2 inh -2.3%, Pf growth 96h 147.3% and CHX counter 50.8*.
Cc1cc(C)c2cc(CN(CCO)C(=O)Nc3ccc(Cl)cc3)c(=O)[nH]c2c1 was read as Pf growth 48h 9.28µM*, HCV inh -24.2%, Shiga inhibitor -19.2, AMA1-RON2 inh 4.9%, Pf growth 96h inconclusive and CHX counter 5.5.
